We go through 40 sequences from the supplement of paper PMC6555819.

The assay relates to VDR:RXRa (NR concentration 270 nM, RXRa partner concentration 90 nM). Kind of assay: PBM binding z-score (relative to random genomic background probes); higher = stronger binding; sequences stand for … in GC…GCGATTGACAGCGTAGAATGAAGG
The procedure:
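Protein-binding microarray (Agilent 4x180K custom design, double-stranded 60-nt probes: 5' GC cap, 34-nt variable region, 24-nt constant primer region; full probe sequence given). Purified or IVT nuclear receptor:RXRα heterodimers (3:1 NR:RXRα, mostly 270:90 nM) or homodimers were incubated for 1 h in PBS with 2% milk and no ligand, then detected with Alexa488 antibodies. Fluorescence from o1-orientation probes (~5 replicates averaged) was converted to z-scores against 500 random hg19 background probes. Variable regions are seed direct-repeat (DR0–DR5) sites, all their single-nucleotide variants and half-site ablations.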
In turn, CGTCAAAGTTCAACTAAGGGAACGTAAAGCACGC displayed a PBM binding z-score of 4.35.
Under AAAGACAGGTGAGTGAAGGTAACTCAGCTGGACG stands -0.172; under ATCGAAAGGTCGAAGAGGTGAGTATACACCGTTT, 4.47; under ACTATCAGTTGACTTAGGGCAACCGATACGACGC, 0.408.
Under CAAACTAGGTTAAGAGGTCAAAGTCCGCTTCCCG stands 5.21.
For GCATATAGGTAATACAAGGTGCAAGTCCGATTGT the value was 0.355.
Turning to ATCTCTAGGTACAAGTTCAGTGAATCCCGAGGAT, the PBM binding z-score was 1.96.
For ATCTCTAGGTAAACGTTCAGTGAATCCCGAGGAT the value was -0.107; for GCATATAGGTAATACAAGGTGAAAGTCCGATTGT, 0.299; for CCTTACGGGTCACGACGTTATAGCACGACGAGCG, 3.73.
AGAATGAGGATATACGTAGATCAGGGAAGAAAGT showed a PBM binding z-score of -0.427.
For CTCGAAATGTCGTGCTCAGGTGAGTATACCAAAC the value was 0.0153; for CAAACTAGGTCATAGGTCAAAGTCGAGCCAACCA, 4.9.
In turn, AATACAGGGTTATCGTAGGCCAGAGTACGCACAG registered a PBM binding z-score of 1.61.
The sequence AGAGACAGGTGATGAAGGTAACTCAGGCTATCAT had a PBM binding z-score of 0.424.
Under TCTTGTAGATCAGCAGGTGAAGAAAGCTGGCCAA stands 0.208; under CTCGAAAGGTCGGTTGAGGTGAGTATCCGGATAA, 2.13; under TTACCACGGTGAAAGGTCGTTGATGCACGCCTTG, 1.99.
For TCTAGTAGGTTAGGGGCATTCAGAATGGCGTCGA the value was 1.04; for TGTCAAAGTTCAAAGGTAACGTATGTATCCACAC, 5.14; for GCGACTGGGGCATCAGCAGGATACCATAACTTAA, -0.816.
In turn, GCAGACAGGTGAAGCGCAGGTAACTCAGGGTGGC showed a PBM binding z-score of -0.67.
For CCTCGGAGGACAACAGAAGGTCAGAGCTGCCAGA the value was 1.35.
Under CCTCCGAGGACAACAGGAGGTCAGAGCTGCCAGA stands 2.27.
For ACTATTAGTTGAGACGAGGGCAATCGATAGGTTG the value was 0.793.
On to CCTCGGAAGACAACAGGAGGTCAGAGCTGCCAGA, for which the PBM binding z-score was 1.5.
For CAAACTAGATCACAGAGGTCAAAGTCCGTGCGTA, the PBM binding z-score was 5.7.
For CCTGCTACGTCAATGGTCAGCTAAAGCAGCTCGC the value was -0.379; for CAGCCTAGGTCAGAGCCAGTATAGGAGGAACGTT, 0.207.
Under ATCGAAAGGTCGACGAGGTGAGTAGACACCGTTT stands 5.23; under CCTACTGGGCCATCAGGTCCTTGATATCAACGTT, -0.0448; under AGACTGAGGTTATTAAGATCAGGGAATTGCGGTC, 2.39.
For CTCGAAAGGTCGTGCTCAGGTGAGTATCCCAAAC the value was 3.03; for TCTTGTAGATCAATATAGGTTAAGAAAGTGCGCT, 1.24.
As to CGTCCAAGGTCAGAGAGGTCAGTAAATGCCGAGT, the PBM binding z-score is 7.22.
Under ACTATTAGTTGACTTAGGGCAAACGATACGACGC stands 0.55; under CCGACTGGGGCAAGGTTTCCATAACGCACAGCCA, -0.502; under ATATGTAGGTGAGCTGGGGTCATTCAGACTAGGC, 5.66.
For ACTCGGAGGACGAAGGTCAGAGCTACGCCAGTGA the value was 1.15; for CGTCCAATGTCATAGGAGGTCAGTGAAGACAGAT, 3.45.
